{"source": "PubChem BioAssay AID2156", "about": "(Johns Hopkins Ion Channel Center, 2009)", "note": "Out of some 310,000 compounds screened, about 3,400 (1.1%) were called active. This is one part of a sample in which actives are shown more often than they occur. Values without a mark were called inactive.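 How the source made its calls: active means fluorescence ratio B-score at most minus 3 library SDs, with starting brightness B-score within 2 library SDs (cut at about -5.5 in these data); inactive means the rest, inconclusive results apart.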", "data": [{"biological_target": "Potassium voltage-gated channel subfamily KQT member 2 (Rattus norvegicus) (UniProt O88943)", "sequence (O88943 whole entry, looked up)": "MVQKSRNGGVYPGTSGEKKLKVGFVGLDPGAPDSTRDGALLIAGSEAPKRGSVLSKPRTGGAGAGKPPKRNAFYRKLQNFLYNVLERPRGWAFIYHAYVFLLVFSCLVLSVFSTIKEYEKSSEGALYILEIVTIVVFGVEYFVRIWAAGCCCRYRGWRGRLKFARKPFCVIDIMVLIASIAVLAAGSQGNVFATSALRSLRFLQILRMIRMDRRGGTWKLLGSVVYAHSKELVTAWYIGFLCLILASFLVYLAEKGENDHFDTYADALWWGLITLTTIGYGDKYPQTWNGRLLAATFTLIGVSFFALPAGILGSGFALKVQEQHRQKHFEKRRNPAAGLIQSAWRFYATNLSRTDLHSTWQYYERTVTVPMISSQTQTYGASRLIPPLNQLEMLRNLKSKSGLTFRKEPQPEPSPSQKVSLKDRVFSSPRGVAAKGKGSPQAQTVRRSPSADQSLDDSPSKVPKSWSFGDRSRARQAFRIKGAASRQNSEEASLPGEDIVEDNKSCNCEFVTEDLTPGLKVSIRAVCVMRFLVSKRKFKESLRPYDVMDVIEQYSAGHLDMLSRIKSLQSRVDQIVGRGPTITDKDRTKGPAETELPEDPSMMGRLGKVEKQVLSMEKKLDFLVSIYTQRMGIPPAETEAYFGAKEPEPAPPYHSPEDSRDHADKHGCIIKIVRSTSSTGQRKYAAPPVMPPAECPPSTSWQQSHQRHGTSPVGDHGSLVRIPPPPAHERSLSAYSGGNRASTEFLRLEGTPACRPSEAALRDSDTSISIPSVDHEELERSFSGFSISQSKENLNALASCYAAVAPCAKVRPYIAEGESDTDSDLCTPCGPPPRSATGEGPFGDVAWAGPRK", "test": "rat KCNQ2 potassium channel inhibitors, primary screen, cell-based, CHO-K1, FluxOR thallium flux, B-score (AID 2156)", "details": "20 min, at 10 µM; active compounds read low", "values": [{"compound": "CN(C)CC1Oc2ccccc2OC1(O)c1ccccc1", "note": "(stereo not given)", "B-score": "-8.59 (active)"}, {"compound": "O=C(NC(c1ccc(Cl)cc1)P(=O)(Oc1ccccc1)Oc1ccccc1)OCc1ccccc1", "note": "(stereo not given)", "B-score": "-9.52 (active)"}, {"compound": "C=CC12CN(C)[C@@H]3C4CO[C@H](C[C@H]41)[C@]1(C(=O)Nc4ccccc41)[C@@H]32", "note": "(stereo not given in full)", "B-score": "inactive"}, {"compound": "COc1ccc(CN2CCN(c3ccccc3F)CC2)c(OC)c1", "B-score": -0.09}, {"compound": "O=C(c1ccccc1[N+](=O)[O-])N1CCC2(CC1)OCCO2", "B-score": "inactive"}, {"compound": "O=C(O)C1CSC(c2cccnc2)N1", "note": "(stereo not given)", "B-score": -1.95}, {"compound": "COc1ccc2c(c1)[C@]13CCCCC1C(C2)N(C)CC3", "note": "(stereo not given in full)", "B-score": "inactive"}, {"compound": "COc1ccccc1C1=NCc2nnc(CSC)n2-c2ccc(Cl)cc21", "B-score": "inactive"}, {"compound": "O=C(c1cc2nc(-c3ccccc3)cc(-c3ccccc3)n2n1)N1CCC2(CC1)OCCO2", "B-score": -2.41}, {"compound": "C/C(=N/O)c1ccc2ccc3ccccc3c2c1", "B-score": -0.17}, {"compound": "O=c1[nH]c(O)c(C=Nc2cc(F)cc(F)c2)c(=O)[nH]1", "B-score": "inactive"}, {"compound": "CC(C)(C)c1ccc(CN2C(=O)CN=C(c3ccccc3)c3ccccc32)cc1", "B-score": "-6.95 (active)"}, {"compound": "COc1ccc(C2N3CC(C)(C)CN23)cc1", "note": "(stereo not given)", "B-score": "inactive"}, {"compound": "CCCCCn1c(=O)c(C(=O)NCc2ccccc2)c(O)c2ccccc21", "B-score": -3.71}, {"compound": "COc1ccccc1OC(=O)c1ccc(C)c(S(=O)(=O)N2CCOCC2)c1", "B-score": "inactive"}, {"compound": "CCOC(=O)c1c(-c2ccccc2)oc2ccc(OC(=O)N(C)C)cc12", "B-score": -4.87}, {"compound": "Cc1nc2ccccn2c1P(=S)(N1CCCCC1)N1CCCCC1", "B-score": "-5.55 (active)"}, {"compound": "CC[C@H]1CC2CN3CCc4c([nH]c5ccccc45)C(C(=O)OC)(C2)C13", "note": "(stereo not given in full)", "B-score": -0.03}, {"compound": "CC(c1ccccc1)(c1ccccc1)c1ccncc1", "B-score": "-6.57 (active)"}, {"compound": "O=C(CCN1CCCCC1)NCC(=O)Nc1ccc(Br)cc1C(=O)c1ccccc1", "B-score": -0.1}, {"compound": "CCCCCCCCCCCCn1ccc(=N)cc1", "B-score": -3.45}, {"compound": "Cc1ccc(Cn2c(C)c3cnn(CC(=O)N4CCC5(CC4)OCCO5)c(=O)c3c2C)cc1", "B-score": "inactive"}, {"compound": "O=C1CC(=O)N(Cc2ccccc2)C(=O)N1CCCCCCN1C(=O)CC(=O)N(Cc2ccccc2)C1=O", "B-score": "inactive"}, {"compound": "COc1ccccc1CN1CCN(C(=O)Cc2ccccc2)CC1", "B-score": -0.38}, {"compound": "Cc1nn(-c2ccccc2)c(C)c1NC(=O)COC(=O)Cc1ccccc1", "B-score": "inactive"}]}]}
